From PubChem
Six1-Eya2 inh = qHTS Assay for Inhibitors of the Six1/Eya2 Interaction | Homeobox protein SIX1 (Homo sapiens) + Protein phosphatase EYA2 (Homo sapiens), … | AlphaScreen GST-Six1/His-Eya2 binding, biochemical; hits give low values | activity change, % (test concentration not listed) | 0.56% of 360,000 active; in the data active means activity change below about -65%; inconclusive means mostly about -30% to -63%
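Homogeneous AlphaScreen proximity assay pairing GST-Six1 with His-tagged Eya2 (added as 5X mix: 250 nM and 500 nM) in 50 mM Tris pH 8.0, 300 mM NaCl, 1 mM TCEP. Glutathione donor and nickel acceptor beads; 1 h, 37 °C, dark.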
HP1b binding inh = HTS for Inhibitors of HP1-beta Chromodomain Interactions with Methylated Histone Tails. Chromobox protein homolog 1 (Homo sapiens), P83916. AlphaScreen HP1-beta / biotin-H3K9me3 peptide binding. Potency, µM (series often up to 114 µM), hits mostly inhibitors. 0.56% of 390,000 active; further: nearly all actives have a fitted effect of over 70% in size
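Compound inhibition of the preformed complex between 50 nM HP1-beta and 50 nM biotinylated H3K9me3 peptide was read by AlphaScreen. Buffer was PBS pH 7.4 with 0.01% Tween-20. Incubations ran 30 min at room temperature, with 10 ug/mL donor/acceptor beads.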
G9a block = qHTS Assay for Inhibitors of Histone Lysine Methyltransferase G9a; Histone-lysine N-methyltransferase EHMT2 (Homo sapiens), Q96KQ7; G9a H3K9 monomethylation, AlphaScreen, 2 h; Potency, µM (highest dose often 102 µM), most hits filed as inhibitors; 8.8% of 350,000 active; AID 504332, 2011; further: nearly all actives have a fitted effect of over 75% in size
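Compounds were preincubated with 20 nM G9a for 15 min, after which biotinylated H3K9 peptide (500 nM) and SAM (20 uM) started a 2 h room-temperature reaction. Monomethylated product was quantified by antibody-based AlphaScreen chemiluminescence.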
JMJD2A Tudor = qHTS Assay for Inhibitors of JMJD2A-Tudor Domain | Lysine-specific demethylase 4A (Homo sapiens), O75164 | AlphaScreen JMJD2A-Tudor / H3K4me3 peptide binding | Potency, µM (top dose mostly 114 µM), usual class: inhibitors | 4.4% of 390,000 active; further: nearly all actives have a fitted effect of over 50% in size
BAZ2B block = qHTS Assay for Inhibitors of BAZ2B; Bromodomain adjacent to zinc finger domain protein 2B (Homo sapiens), Q9UIF8; AlphaScreen BAZ2B-H3K14Ac peptide displacement; Potency, µM (series often up to 114 µM), most hits filed as inhibitors; 4.4% of 360,000 active; further: nearly all actives have a fitted effect of over 60% in size
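In this displacement format the biotinylated H3(5-23) peptide acetylated at Lys14 serves as ligand at 50 nM, with BAZ2B at 50 nM in PBS pH 7.4 containing 0.01% Tween-20. Donor and acceptor beads are 10 ug/mL final.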
CtBP-E1A inh = qHTS Assay for Inhibitors of the CtBP/E1A Interaction; 0.49% of 340,000 active; CtBP / adenovirus E1A interaction (AlphaScreen); AID 651724, 2012; activity change, % (test concentration not listed); AlphaScreen GST-E1A/His-CtBP binding, 1536-well; hits give low values; in the data active means activity change below about -65%; inconclusive means mostly about -30% to -63%
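In 5 uL wells, 23 nL compound meets equimolar GST-E1A and His-CtBP (5X stock 125 nM each) for 2 h, 37 °C. Beads (5X, 50 ug/mL) then 1 h, 37 °C, dark.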
Each line names hits and unclear results; the compound was inactive in the other large screens; ! = not confirmed by another sample. An excerpt weighted towards active compounds, which were near 10% of everything screened. Unless noted, the call rests on the fitted dose curve; in most records, active means well fitted inhibition curve with a large enough effect; inconclusive means small, poorly fitted or top-dose-only effect; inactive means no such curve, though single readings can be large or run the other way.

COc1ccc(C/C(C)=N/NS(=O)(=O)c2ccc(Br)cc2)cc1	G9a block 25µM
CCS(=O)(=O)Nc1c(C(=O)O)[nH]c2ccccc12	G9a block 50µM, JMJD2A Tudor 89µM
CCOc1ccc(N2Nc3n[nH]c(N)c3N2)cc1	G9a block 8.9µM, JMJD2A Tudor inconclusive, BAZ2B block inconclusive
CCOC(=O)c1c(N)n(-c2ccc(Cl)c(Cl)c2)c2nc3ccccc3nc12	none (no result: Six1-Eya2 inh, CtBP-E1A inh)
COc1cccc(N(CC(=O)N2CCN(c3ccccc3OC)CC2)S(C)(=O)=O)c1	G9a block 79µM
CC(C)(C)C(=O)N1CCN(c2ccc([N+](=O)[O-])cc2-n2cccc2)CC1	BAZ2B block inconclusive
Cc1ccc2nc(CSc3nc(C)ccc3C#N)[nH]c2c1	G9a block 2.8µM, JMJD2A Tudor inconclusive
O=S1(=O)N[C@@H](Cc2ccccc2)COc2cc(N3CCSCC3)ccc21	none (no result: HP1b binding inh, G9a block, JMJD2A Tudor, BAZ2B block)
COc1cc(Cl)c(C)cc1NC(=O)c1nn(C)c2c1CSc1ccccc1-2	none (no result: Six1-Eya2 inh, CtBP-E1A inh)
CC(C)(C)OC(=O)N1CCC(c2c(C(=O)N3CCN(c4ccccc4)CC3)cnn2-c2ccccc2)CC1	G9a block inconclusive (no result: Six1-Eya2 inh, CtBP-E1A inh)
Cn1c(SCC(=O)OCC(=O)c2ccccc2)nnc1-c1cccs1	none
COc1cc([N+](=O)[O-])cc(/C=N/NC(=O)Cn2nc(C)cc2C)c1O	Six1-Eya2 inh -91, JMJD2A Tudor 79µM, BAZ2B block 71µM, CtBP-E1A inh inconclusive
Cn1cccc1Cc1nnc(SCC(=O)N2CCCC2)n1CCc1ccccc1	G9a block inconclusive, BAZ2B block inconclusive
CCCNC(=O)OCc1cccnc1Sc1ccc(C)cc1	JMJD2A Tudor 45µM
Cc1ccccc1-c1nc(CS(=O)CC(=O)NCc2ccccc2)c(C)o1 (centres undefined)	G9a block 50µM
OCc1cccc(-c2cnc3c(Nc4cccc(OC(F)(F)C(F)F)c4)nccn23)c1	none (no result: HP1b binding inh, G9a block, JMJD2A Tudor, BAZ2B block)
CC(=O)Nc1ccc(S(=O)(=O)Nc2nccc(/C=C/c3ccc(Cl)cc3)n2)cc1	CtBP-E1A inh inconclusive
COc1ccc(C(=O)NN2C(=O)C3C4C=CC(O4)C3C2=O)cc1 (centres undefined)	G9a block 4.5µM
CNc1nc(NC#N)nc(SC)n1	none
COc1ccc(C(C)=O)cc1COC(=O)CNC(=O)c1ccc(Cl)cc1	G9a block 50µM (no result: CtBP-E1A inh)
COc1ccccc1/C=C/C(=O)NCC(=O)N/N=C/c1ccc(C)o1	G9a block 44.7µM
Cc1c(CCOC(=O)c2ccc(Cl)cc2Cl)sc[n+]1CC(=O)c1ccccc1	none (no result: G9a block, BAZ2B block)
Cn1ncc(Br)c1C(=O)NC(=S)N1CCN(c2ccccn2)CC1	G9a block inconclusive
CCC1CN(C(=O)Nc2ccccc2C(F)(F)F)c2ccccc2O1 (centres undefined)	none (no result: Six1-Eya2 inh, CtBP-E1A inh)
C/C(=N\Nc1ccc(Cl)c(C(=O)O)c1)c1ccc[nH]1	G9a block 25µM, JMJD2A Tudor inconclusive, BAZ2B block inconclusive
CC(C)c1ccc(NC(=O)COC(=O)c2c[nH]c(=O)[nH]c2=O)cc1	G9a block 15.8µM, JMJD2A Tudor inconclusive
CCOC(=O)C1(CCC(C)C)CC(CSc2nc3ccccc3[nH]2)OC1=O (centres undefined)	BAZ2B block inconclusive
Cc1ccc(C(=O)n2nc(C#N)c(C#N)c2N)cc1	JMJD2A Tudor inconclusive
COc1ccc(C(=O)c2c(C(F)(F)F)oc3c2C(=O)c2ccccc2C3=O)cc1	Six1-Eya2 inh inconclusive, HP1b binding inh inconclusive, G9a block 7.9µM, JMJD2A Tudor inconclusive, BAZ2B block 7.9µM, CtBP-E1A inh inconclusive
CN(C(=O)Cn1nnc(-c2ccc(S(C)(=O)=O)cc2)n1)c1ccccc1	none (no result: Six1-Eya2 inh, CtBP-E1A inh)
CCN(CC)c1ccc(/C=N/N2CCN(c3ccccn3)CC2)cc1	G9a block 56µM
CCOC(=O)C1CCN(c2nc3c(S(=O)(=O)c4ccccc4)nnn3c3ccc(Cl)cc23)CC1	none (no result: Six1-Eya2 inh, CtBP-E1A inh)
N#C/C(=N\Nc1ccc(Cl)cc1)C(=N)N1CCCCC1	JMJD2A Tudor inconclusive, BAZ2B block inconclusive
CC(C)(C)OC(=O)N/N=C/c1cccc([N+](=O)[O-])c1	G9a block 50µM (no result: BAZ2B block)
Cc1nc2c(c(C)c1CCC(=O)NCc1ccc(Cl)cc1)c(=O)n(C)c(=O)n2C	none (no result: Six1-Eya2 inh, CtBP-E1A inh)
O=C(Nc1ccc(N=Nc2ccccc2)c(NC(=O)C2CCCO2)c1)C1CCCO1 (centres undefined)	Six1-Eya2 inh inconclusive, HP1b binding inh inconclusive, G9a block inconclusive, JMJD2A Tudor 35µM, BAZ2B block 28µM
O=S(=O)(c1ccc2[nH]c3c(c2c1)CCCC3)N1CCN(c2cccc(C(F)(F)F)c2)CC1	JMJD2A Tudor inconclusive (no result: Six1-Eya2 inh, CtBP-E1A inh)
O=C(O)c1cc2cc(Cl)cc(Cl)c2oc1=O	Six1-Eya2 inh inconclusive, G9a block 56.2µM, BAZ2B block inconclusive, CtBP-E1A inh -74.2
CCC(C)NC(=O)c1ccccc1NC(=O)C1COc2ccccc2O1 (centres undefined)	none (no result: CtBP-E1A inh)
CCNc1ncc2nc(-c3ccc(F)cc3)c(=O)n(-c3ccc(OC)cc3)c2n1	none (no result: Six1-Eya2 inh, HP1b binding inh, JMJD2A Tudor, BAZ2B block, CtBP-E1A inh)
Cc1cccc(-n2c(CCn3nc(C)c([N+](=O)[O-])c3C)n[nH]c2=S)c1	G9a block 0.447µM, JMJD2A Tudor 20µM
COc1ccc(C2C(C(C)=O)=C(O)C(=O)N2Cc2ccccc2)c(OC)c1 (centres undefined)	G9a block 50µM
C=CCn1c(SCc2ccc(C#N)cc2)nnc1-c1ccccc1	G9a block 1.4µM
c1ccc(-c2cc(-c3ccc(N4CCOCC4)cc3)nc3ccccc23)cc1	none
Cc1nc(N2CCN(Cc3ccc4c(c3)OCO4)CC2)nc2c1C(=O)CC(c1ccco1)C2 (centres undefined)	G9a block 40µM, JMJD2A Tudor inconclusive, BAZ2B block inconclusive
CC1=C(CC(=O)O)c2cc(F)ccc2/C1=C\c1ccc(S(C)=O)cc1 (centres undefined)	G9a block 8.4µM!
Cc1cccc(-c2n[nH]c(=S)n2/N=C/c2cccs2)c1	G9a block 0.708µM, JMJD2A Tudor 22.4µM (no result: CtBP-E1A inh)
O=C(NCCO)c1cc2cc(Cl)cc(Cl)c2oc1=O	HP1b binding inh inconclusive, G9a block 3.16µM
